# Where “and” joins values, the source holds several entries; their conditions need not be identical. Identical values can stand only once.
# Legend:
# Assay in all cases: cell viability relative to vehicle control; higher = less cytotoxic
# Conditions in all cases: 10 µM
# [1] = test system: K562
# In short: (§1)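 Four leukaemia lines, as CRISPR-edited mutant clones and isogenic wild-type clones, were tested against Selleck bioactive, kinase and epigenetic probe libraries after removal of identity-inconsistent compounds. Cells were exposed to a single 10 µM dose for 48 h, and CellTiter-Glo luminescence was then read. Viability was calculated relative to the on-plate vehicle control.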
# [2] = test system: MARIMO
# In short: as §1
# [3] = test system: MOLM14
# In short: as §1
# [4] = test system: OCI-AML2
# In short: as §1
SMILES,cell viability ([1]; SRSF2 genotype: SRSF2 P95H/wt),cell viability ([1]; SRSF2 genotype: SRSF2 wt/wt) [%],cell viability ([2]; SRSF2 genotype: SRSF2 P95H/wt) [%],cell viability ([2]; SRSF2 genotype: SRSF2 wt/wt) [%],cell viability ([3]; SRSF2 genotype: SRSF2 P95H/wt) [%],cell viability ([3]; SRSF2 genotype: SRSF2 wt/wt) [%],cell viability ([4]; SRSF2 genotype: P95H/wt) [%],cell viability ([4]; SRSF2 genotype: wt/wt) [%]
C[N+]1(C)CCC(=C(c2ccccc2)c2ccccc2)CC1 [Diphemanil Methylsulfate],92.5% and 98%,96.6,101,106,99,98.6,99.8,101
CCCN[C@H]1CCc2nc(N)sc2C1 [Pramipexole (Mirapex)],102% and 81.8%,83.3,81.9,83.9,71.3,84.3,80.9,87.8
O=C(Nc1cccc(Nc2ncc(Br)c(NCCc3cnc[nH]3)n2)c1)N1CCCC1,46.5% and 64.2%,47.1,49.8,45.4,5.3,3.38,4.66,10.9
CC(=O)NC(Cc1ccc(O)cc1)C(=O)NC(CCCN=C(N)N)C(=O)NC(Cc1ccccc1)C(N)=O (stereo not drawn),87.2% and 83.5%,85.6,84.2,88.4,87.3,85.4,87.9,87.5
COC(=O)c1cc(O)c(O)c(O)c1 [Methyl gallate],103% and 104%,96.7,89.7,101,90.6,104,96.9,110
CC(COc1ccccc1Cc1ccccc1)N1CCCCC1 (stereo not drawn) [Benproperine phosphate],82.8% and 87.2%,91.3,70.4,78.5,82.5,88.2,93.7,84.7
O=C(O)C=CCCCCCCCO [Royal jelly acid],103% and 104%,102,104,105,98.5,102,110,112
C[C@H]1C[C@H]2[C@@H]3CCC4=CC(=O)C=C[C@]4(C)[C@@]3(F)[C@@H](O)C[C@]2(C)[C@@]1(O)C(=O)CO [Betamethasone (Celestone)],92.1% and 85.8%,89.5,86.1,98.4,92.8,86,84.4,108
Cc1cccc(-c2[nH]c(CNc3ccccc3F)nc2-c2ccc3ncnn3c2)n1,94.6% and 103%,99.9,102,109,95.2,98,111,114
C[C@@H]1O[C@@H](O[C@H]2[C@H](O[C@H]3CC[C@@]4(C)[C@@H](CC[C@]5(C)[C@@H]4CC=C4[C@@H]6CC(C)(C)CC[C@]6(C(=O)O)CC[C@]45C)[C@]3(C)CO)OC[C@H](O[C@@H]3O[C@H](CO)[C@@H](O)[C@H](O)[C@H]3O)[C@@H]2O)[C@H](O)[C@H](O)[C@H]1O [Pulsatilla saponin D],0.56% and 0.59%,0.55,0.46,0.67,0.5,0.59,0.5,0.54
CC(C(=O)O)c1ccc2c(c1)Cc1cccnc1O2 (stereo not drawn) [Pranoprofen],105% and 106%,110,110,107,102,105,112,106
NC(=O)c1cn(Cc2c(F)cccc2F)nn1 [Rufinamide (Banzel)],101% and 104%,106,106,108,107,107,113,103
O=C(c1cc(Cc2n[nH]c(=O)c3ccccc23)ccc1F)N1CCN(C(=O)C2CC2)CC1,92.6% and 101%,97.2,84,96.1,59.4,31,44.6,58
O=CO [Formate],101% and 91.4%,99,97.5,104,102,106,96.7,96
Oc1c(Cl)cc(Cl)c2cccnc12 [Chloroxine],62.1% and 63.6%,66.6,21.6,14.7,55.5,63.2,1.78,3.9
COc1cc(CCC(=O)CC(=O)CCc2ccc(O)c(OC)c2)ccc1O [Tetrahydrocurcumin],94.1% and 90.6%,89.2,90.2,88.7,92.8,94.5,85.8,97.3
COc1ccc(NS(=O)(=O)c2sc3ccc(Cl)cc3c2C)cc1N1CCNCC1,99.5% and 98.2%,104,100,99.2,96.4,106,87.9,78
CC1=CCC(=C(C)C)C(=O)CC(C)=CCC1 [Germacrone],110% and 109%,111,107,103,110,106,95.1,101
CCc1cnn2c(NCc3ccc[n+]([O-])c3)cc(N3CCCC[C@H]3CCO)nc12,8.67% and 18.9%,13.1,10.8,4.43,2.65,0.52,5.12,17.9
N[C@H]1CC[C@H](N[C@@H]2C[C@H]2c2ccccc2)CC1,96% and 97.8%,93.3,89.7,88.5,87.5,86.2,71.3,84.6
COC(=O)c1ccc(O)cc1 [Methyl 4-hydroxybenzoate],93% and 82.6%,88.2,90.5,94.1,91.9,95.5,91.2,90.5
